Compound activity (PubChem BioAssay)
Sampled rows, rich in hits. Any-hit rate of the full collection: about 6.9%.
Giardia kill – Giardia lamblia killing | Giardia lamblia trophozoite viability | activity change, % at 7.66 µM, hits read low | 340,000 tested, 0.15% active; in the data active means activity change below about -80%; inconclusive means between about -30% and that limit;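 further: parasites exposed to compound for two days anaerobically before the ATP read; on the % scale 0 is the no-effect control and ±100 the full control effect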
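Compounds were tested on trophozoites seeded at 100 cells/well and held 48 hrs at 37 deg C anaerobically. An ATP-based luminescent kit measured the remaining live cells.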
MCF10A rereplic – DNA re-replication induction in MCF 10a cells. Potency, µM (top dose mostly 46.1 µM), for the others: top-dose activity, positive = re-replication, most hits filed as activators. AID 624296. MCF 10A DNA re-replication, Hoechst nuclear intensity, 48 h. 350,000 tested, 2.9% active; further: potency means the concentration at half of the fitted maximal effect; % of control where 0% means no effect; nearly all actives have a fitted effect of over 50% in size
Vif-A3F inh – inhibitors of Vif-A3F interaction; 390,000 tested, 0.2% active; Potency, µM (titrated, usually from 46.1 µM), for the others: at the top dose activity, negative = active; HeLa A3F-eYFP + Vif (tagged APOBEC3F with the HIV-1 protein that degrades it), YFP fluorescence increase; further: potency means the concentration at half of the fitted maximal effect; % of control where 0% means no effect; nearly all actives have a fitted effect of over 65% in size
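Fluorescence increase (Ex 488/Em 500-530) after overnight compound treatment at 37 deg C flags inhibition of Vif-driven A3F-eYFP loss in stable HeLa A3F-eYFP/Vif cells seeded overnight beforehand.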
Vif-APOBEC3G blk – inhibitors of Vif-APOBEC3G interaction | Q9HC16 | 410,000 tested, 0.076% active | Potency, µM (doses to about 46.1 µM), without a hit: at the highest dose activity, negative = active, hits mostly inhibitors | HeLa A3G-eYFP + Vif (tagged APOBEC3G with the HIV-1 protein that degrades it), YFP fluorescence, overnight; further: potency means the concentration at half of the fitted maximal effect; on the % scale 0 is the no-effect control and ±100 the full control effect; nearly all actives have a fitted effect of over 60% in size
Target sequence (Q9HC16 whole entry, looked up): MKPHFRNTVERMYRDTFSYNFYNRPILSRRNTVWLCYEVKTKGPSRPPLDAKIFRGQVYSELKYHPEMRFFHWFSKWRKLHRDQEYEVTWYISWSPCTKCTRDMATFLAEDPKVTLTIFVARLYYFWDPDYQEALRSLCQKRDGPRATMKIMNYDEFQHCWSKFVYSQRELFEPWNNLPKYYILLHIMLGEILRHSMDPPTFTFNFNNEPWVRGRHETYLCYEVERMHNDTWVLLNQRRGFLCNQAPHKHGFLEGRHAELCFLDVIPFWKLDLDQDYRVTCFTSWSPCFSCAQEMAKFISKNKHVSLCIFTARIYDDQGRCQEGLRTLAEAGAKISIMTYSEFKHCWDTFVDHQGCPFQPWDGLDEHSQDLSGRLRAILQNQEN
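Read-out is eYFP fluorescence (Ex 488/Em 500-530) from Vif-expressing HeLa A3G-eYFP cells; more signal means A3G escaped Vif-mediated degradation. Cells plated overnight, compound pinned in, incubated overnight at 37 deg C.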
IL-1B inflam inh – inhibitors of inflammasome signaling (IL-1 beta secretion); THP-1 LPS/ATP IL-1B secretion, AlphaLISA, 16 h; stronger effect = lower value; activity change, % at 57.5 µM; 360,000 tested, 4.7% active; AID 743279; in the data active means activity change below about -50%; inconclusive means mostly about -30% to -49%; further: on the % scale 0 is the no-effect control and ±100 the full control effect
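THP-1 cells pretreated 1 hr with compounds (up to 57.5 uM final), then stimulated with LPS (250 ng/mL final) plus ATP (1.25 mM final); secreted IL-1B measured by AlphaLISA after 16 hr, decreased signal indicating inhibition.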
SW480 rerep – induces DNA re-replication in SW480 colon adenocarcinoma cells. Potency, µM (titrated, usually from 46.1 µM), for inactives: top-dose re-replication activation, most hits filed as activators. AID 624297. SW480 DNA re-replication, Hoechst DNA content imaging, 48 h. 340,000 tested, 1.8% active; further: potency means the concentration at half of the fitted maximal effect; % of control where 0% means no effect; nearly all actives have a fitted effect of over 55% in size
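DNA re-replication was detected as more nuclei of elevated Hoechst intensity after 48 hr exposure to compound (23 nL pinned per well of 250 cells).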
Numbers without * were called inactive. Unless noted, the call rests on the fitted dose curve; in most records, active means well fitted curve in the direction sought with a large enough effect; inconclusive means small, poorly fitted or top-dose-only effect, or another doubt; inactive means no such curve, though single readings can be large; an effect the other way counts as inactive or inconclusive.

How did Cc1cc(-c2nnc3sc(C4CCCCC4)nn23)n[nH]1 do in these assays?
Giardia kill: 22; MCF10A rereplic: 10%; Vif-A3F inh: -12%; Vif-APOBEC3G blk: 0%; IL-1B inflam inh: -21; SW480 rerep: 0%

Results for Cc1ccc(-c2nnc(Sc3nc4ccccc4o3)c3ccccc23)cc1 ?
Giardia kill: 27; MCF10A rereplic: 8.2µM*; Vif-A3F inh: -21%; Vif-APOBEC3G blk: 0%; IL-1B inflam inh: 16; SW480 rerep: inconclusive

Results for Cc1ccc2c(c1)C(=O)N1[C@H]3c4cc(C)ccc4OC[C@@H]3[C@H](c3ccccc3)[C@]1(C)C(=O)N2 ?
Giardia kill: -5; MCF10A rereplic: 5.8µM*; Vif-A3F inh: -1%; Vif-APOBEC3G blk: -22%; IL-1B inflam inh: -53*; SW480 rerep: inconclusive

What do the screens show for `C=CCNC(=O)C1CCN(c2cnccn2)CC1`?
Giardia kill: -9; MCF10A rereplic: 0.23µM*; Vif-A3F inh: -2%; Vif-APOBEC3G blk: 0%; IL-1B inflam inh: 0; SW480 rerep: -50%

What do the screens show for `COc1ccc2cc(C#N)c(N3CCN(C(=O)c4ccccc4C)CC3)nc2c1`?
Giardia kill: -4; MCF10A rereplic: 1%; Vif-A3F inh: 11%; Vif-APOBEC3G blk: -7%; SW480 rerep: 8%

How did CCCCN(C)CCNC(=O)c1nn(-c2ccc(OC)c(Cl)c2)c(=O)c2c1c1ccccc1n2C do in these assays?
Vif-A3F inh: 3%; Vif-APOBEC3G blk: 2%

How did CCOc1ccc(Cn2c3ccc(OC)cc3c3nc4ccccc4nc32)cc1OC do in these assays?
Giardia kill: 5; MCF10A rereplic: 7.3µM*; Vif-A3F inh: inconclusive; Vif-APOBEC3G blk: inconclusive; IL-1B inflam inh: 13; SW480 rerep: inconclusive

How did CC1CCN(S(=O)(=O)c2ccc3c(ccn3CC(=O)NCc3ccc(N(C)C)cc3)c2)CC1 do in these assays?
Vif-A3F inh: 2%; Vif-APOBEC3G blk: 2%

Results for COc1cccc(CNC(=O)c2cccc(-n3c(C)nc4cccnc43)c2)c1OC ?
Vif-A3F inh: -8%; Vif-APOBEC3G blk: 4%

Results for O=C(NCc1ccc(F)cc1F)[C@@H]1CCCN1C(=O)[C@@H]1CCCN1C(=O)c1ccccc1 ?
IL-1B inflam inh: -95*

How did O=C(NC(Cc1c[nH]c2ccccc12)C(=O)Nc1ccc(F)c([N+](=O)[O-])c1)c1cccs1 (centres undefined) do in these assays?
Giardia kill: 6; MCF10A rereplic: inconclusive; Vif-A3F inh: 0%; Vif-APOBEC3G blk: -2%; IL-1B inflam inh: -27; SW480 rerep: inconclusive

Results for Cc1nnc(NC(=O)C2c3ccccc3Oc3ccccc32)s1 ?
Giardia kill: -8; MCF10A rereplic: 13µM*; Vif-A3F inh: -7%; Vif-APOBEC3G blk: 0%; IL-1B inflam inh: -19; SW480 rerep: inconclusive

Results for CCOC(=O)CN(Cc1ccccc1)C(C(=O)NC1CCCCC1)c1ccccc1 (centres undefined) ?
Vif-A3F inh: 4%; Vif-APOBEC3G blk: -1%

What do the screens show for `OC(CCCN1CCCCC1)(c1ccccc1)c1ccc(C(F)(F)F)cc1` (centres undefined)?
Giardia kill: 1; MCF10A rereplic: 21µM*; Vif-A3F inh: -8%; Vif-APOBEC3G blk: 3%; IL-1B inflam inh: -22; SW480 rerep: inconclusive

Results for O=C(NC1CCCC1)c1sc(=S)n2c1[nH]c(=O)c1ccccc12 ?
Giardia kill: -4; MCF10A rereplic: inconclusive; Vif-A3F inh: -22%; Vif-APOBEC3G blk: -4%; IL-1B inflam inh: -85*; SW480 rerep: inconclusive

What do the screens show for `C/C(=N\NC(=O)c1ccc(NS(=O)(=O)c2cccs2)cc1)c1cccs1`?
Giardia kill: 12; MCF10A rereplic: -5%; Vif-A3F inh: -1%; Vif-APOBEC3G blk: -4%; IL-1B inflam inh: -52*; SW480 rerep: -5%

How did Cn1c(CS(=O)Cc2c(Cl)cccc2Cl)nnc1SCc1ccc(Cl)cc1 (centres undefined) do in these assays?
Giardia kill: -13; MCF10A rereplic: 19%; Vif-A3F inh: -7%; Vif-APOBEC3G blk: 0%; IL-1B inflam inh: 4; SW480 rerep: -3%
